Experimental findings from PubChem BioAssay AID1851 (National Center for Advancing Translational Sciences (NCATS), 2009) are described below.

Among all 16,000 compounds or so, about 5,100 (32%) were called active. Not shown: some 25% with an inconclusive outcome. Calls follow the shape of the dose curve; as a rule, active = well fitted curve in the direction sought with a large enough effect; inconclusive = small, poorly fitted or top-dose-only effect, or effect the other way; inactive = no such curve, though single readings can be large or run the other way. The list shows a part of the results.
% is scaled to controls: 0 for no effect and ±100 for the full control effect.

The target in this experiment is Cytochrome P450 3A4 (Homo sapiens) (UniProt P08684). Put plainly: Cytochrome panel assay with activity outcomes. To be noted: recombinant CYP, pro-luciferin dealkylation, luminescence, p450-cyp3a4; series mostly up to 57.1 µM.
Chain of Cytochrome P450 3A4 (Homo sapiens) (P08684 whole entry, looked up): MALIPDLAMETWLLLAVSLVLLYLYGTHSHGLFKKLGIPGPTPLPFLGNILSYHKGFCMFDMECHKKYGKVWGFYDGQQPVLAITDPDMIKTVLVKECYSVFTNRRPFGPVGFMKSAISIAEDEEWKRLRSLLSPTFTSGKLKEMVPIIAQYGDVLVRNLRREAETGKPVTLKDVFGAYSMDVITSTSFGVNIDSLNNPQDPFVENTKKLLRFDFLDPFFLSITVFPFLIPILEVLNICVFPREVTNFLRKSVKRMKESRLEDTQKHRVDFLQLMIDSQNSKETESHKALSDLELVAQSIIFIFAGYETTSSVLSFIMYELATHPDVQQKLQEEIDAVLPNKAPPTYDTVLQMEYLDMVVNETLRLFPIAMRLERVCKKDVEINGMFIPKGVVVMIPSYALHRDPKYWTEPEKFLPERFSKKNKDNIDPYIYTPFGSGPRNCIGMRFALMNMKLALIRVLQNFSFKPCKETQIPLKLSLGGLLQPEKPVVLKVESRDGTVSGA
As for `O=C(O)Cc1c[nH]c2ccc(O)cc12`, the AC50 entry was “inactive”.
With `CCOc1cc(/C=C2\CCC/C(=C\c3cc(Cl)c(O)c(OCC)c3)C2=O)cc(Cl)c1O`, the activity, negative = inhibition was -14.8% [at 2.29 µM] (inactive).
Take `O=C(N/N=C/c1ccccn1)c1ccco1`: the AC50 result is “inactive”.
For the molecule `C[C@@H](CCC(=O)O)C(=O)O`, the activity, negative = inhibition is -7.96% [at 11.4 µM] (inactive).
As for `CS(=O)(=O)N1CCC2(CCN(c3ccncc3)CC2)CC1`, the AC50 entry was “inactive”.
The same measure, in the same setting: the same measure for `Cc1nnc(NC(=O)CSc2ncnc3c2cnn3-c2ccccc2C)s1`: “inactive”; for `CN=c1nc(-c2ccccc2)n(-c2ccccc2)s1`: 31.6 µM (active).
Consider `CN(N=O)c1ccc(/C=C\c2ccnc3ccccc23)cc1`, for which the activity, negative = inhibition is -15.2% [at 11.4 µM] (inactive).
For `CCOc1c2ccc(C(=O)NCCCCc3ccccc3)cc2nn1CC`, the activity, negative = inhibition was 18.3% [at 2.29 µM] (inactive).
Take `COc1ccc2[nH]c(=O)c(CN(CCc3ccccc3)C(C)=O)cc2c1`: the concentration at half-maximal activity (AC50) was 17.8 µM (active).
Still for that read-out and setting: the same measure for `CCCNC(=O)OC[C@@H]1O[C@H](CCO/N=C(\C)CCN2CCc3nc(-c4ccccc4)c(-c4ccccc4)cc3C2)C=C[C@@H]1Oc1ccc(OC)cc1`: 3.16 µM (active).
On the same count and under the same terms, the same measure for `O=C(O)c1nn(-c2ccccc2)nc1-c1nn(-c2ccccc2)nc1C(=O)O`: “inactive”.
On to `N[C@@H](CSCc1ccccc1)C(=O)O`, for which the activity, negative = inhibition was -6.14% [at 11.4 µM] (inactive).
For `COCc1cc(=O)[nH]c2cc(NC(=O)C(F)(F)F)c(C)cc12`, the activity, negative = inhibition is -1.96% [at 11.4 µM] (inactive).
On to `C[C@H](NCCc1ccc(O)cc1)[C@@H](O)c1ccc(O)cc1`, for which the AC50 entry is “inactive”.
The same measure, in the same setting: next, `CCn1c(-c2ccccc2Cl)nn(CC(=O)Nc2ccccc2OC)c1=S`: 12.6 µM (active); `O=C(c1cnccn1)N1CCC2(CC1)CN(c1ccccc1)C2`: “inactive”.
For `COCCn1c(=O)c(-c2cccs2)nc2cncnc21`, the AC50 was 15.8 µM (active).
With `COC(=O)C1=C(NC(=O)c2cccs2)CCS1`, the AC50 was 15.8 µM (active).
On to `Oc1ccc2ccccc2c1C=NCc1c(O)ccc2ccccc12`, for which the activity, negative = inhibition is -15.3% [at 11.4 µM] (inactive).
On to `COc1ccc(/C=C(/NC(C)=O)C(=O)O)cc1`, for which the activity, negative = inhibition was 4.62% [at 2.29 µM] (inactive).
Regarding `COc1cccc(-c2cncnc2NCc2cccs2)c1`, the AC50 was 1.58 µM (active).
Regarding `Cc1nc(-c2c(C(F)(F)F)noc2-c2ccc(O)cc2O)cs1`, the AC50 was 0.501 µM (active).
Same read-out and setting: the same measure for `CN1CCN(C2CC(=O)N(Cc3ccc(N4CCCC4=O)cc3)C2=O)CC1` (centres undefined): “inactive”.
For the molecule `O=C(Nc1ccc(N=Nc2ccccc2)cc1)c1ccc(Cl)cc1Cl`, the AC50 result was “inactive”.
On the same count and under the same terms, next, `COc1ccc(C2C(C(=O)N3CCOCC3)c3ccccc3C(=O)N2c2ccc(OC)cc2)cc1` (centres undefined): 8.91 µM (active).
Regarding `O=C(NC1CCCC1)C(c1ccc(F)cc1)N(Cc1ccc(F)cc1)C(=O)c1ccn[nH]1` (centres undefined), the activity, negative = inhibition is -28.2% [at 2.29 µM] (inactive).
Still for that read-out and setting: the same measure for `COC(=O)C/C=C\[C@@H](C)[C@@H](/C=N\O[C@@H](C)c1cn([C@H]2COC[C@H]2O)nn1)OC`: -29.8% [at 11.4 µM] (inactive).
For the molecule `Cc1nn(Cc2ccc(Cl)cc2)c(C)c1NC(=O)CSc1nc2c(c(C(F)(F)F)n1)CCc1ccccc1-2`, the AC50 is 3.16 µM (active).
Regarding `N#Cc1ccc(-c2ccc(F)cc2)nc1Oc1ccc(Cl)c(Cl)c1`, the AC50 entry was “inactive”.
For the molecule `CS(=O)c1ccccc1-c1nc(-c2cc(C(F)(F)F)cc(C(F)(F)F)c2)no1` (centres undefined), the activity, negative = inhibition is 15.3% [at 2.29 µM] (inactive).
Regarding `COc1ccc(-c2c(C)oc3c(CN4CCN(CCO)CC4)c(O)ccc3c2=O)cc1OC`, the activity, negative = inhibition was -0.572% [at 11.4 µM] (inactive).
The same measure, in the same setting: next, `c1cc(NNc2cccc(-c3nn[nH]n3)c2)cc(-c2nn[nH]n2)c1`: -11.1% [at 11.4 µM] (inactive); `CC(=O)Nc1ccc(S(=O)(=O)NCCc2ccc(F)cc2)cc1`: -13.3% [at 2.29 µM] (inactive).
On to `COc1ccc(NC(=O)COc2ccc(CNCCCN3CCOCC3)cc2OC)cc1`, for which the AC50 entry was “inactive”.
For the molecule `COc1ccc(-c2nsc3c(N4CCCCC4)ncnc23)cc1`, the AC50 result was “inactive”.
For the molecule `Nc1cccc(OCc2nc(N)nc(N)c2-c2ccc(Cl)cc2)c1`, the AC50 is 1.58 µM (active).
Turning to `COC(=O)C1CC1C(NC(=O)[C@H]1CCCCN1)c1ccccc1` (some centres undefined), the AC50 is 10 µM (active).
Still for that read-out and setting: next, `CCC(=O)O[C@H](CC(=O)O)C[N+](C)(C)C`: “inactive”.
With `Fc1cc(Br)ccc1NC(=S)NCCc1ccccc1`, the AC50 was 15.8 µM (active).
Same read-out and setting: next, `COc1cc(CC(=O)OC2CCOC2=O)cc(OC)c1OC` (centres undefined): “inactive”.
`O=C(Nc1ccc(Cl)cc1Cl)c1cccc(N2C(=O)C=CC2=O)c1`: the AC50 is 1.26 µM (active).
As for `O=C(O)CSc1ncnc2sc3c(c12)CCC3`, the AC50 result was “inactive”.
For `CCOC(=O)c1[nH]c2cc3c(cc2c1NC(=O)CN1CCC2(CC1)OCCO2)OCO3`, the AC50 result was “inactive”.
On to `Cc1ncsc1C(=O)N1N=C2/C(=C/c3ccccc3)CCCC2C1c1ccccc1` (centres undefined), for which the AC50 was 5.01 µM (active).
The same measure, in the same setting: next, `O=C(COc1ccc(Br)cc1)Nc1ccc([N+](=O)[O-])cn1`: “inactive”; `O=C(c1ccco1)N1CCN(C(=O)c2nn3cccnc3c2Cl)CC1`: “inactive”.
As to `Cc1nc2cnc(Nc3ccccc3)nc2n(Cc2cccs2)c1=O`, the AC50 was 7.94 µM (active).
Still for that read-out and setting: next, `COc1ccccc1CNc1nc(-c2cccc(C#N)c2)nc2ccccc12`: 10 µM (active).
Consider `CCC(C)(C)N=C(NC#N)Nc1cccnc1`, for which the AC50 is 5.01 µM (active).
For the molecule `CC(=O)c1cnc2c(C(=O)O)cnn2c1C`, the AC50 result was “inactive”.
The same measure, in the same setting: next, `c1ccc2c(c1)ncn2-c1ccc(-c2ccnc(-c3ccncc3)n2)cc1`: 0.501 µM (active); `O=c1cnc2cnc(OCc3ccccc3)nc2n1Cc1ccc(F)cc1`: 5.01 µM (active); `COc1cccc(Cn2c(=O)c(-c3cccs3)nc3cnc(OC)nc32)c1`: 3.98 µM (active).
As for `CS(=O)(=O)Nc1cccc(-c2nc(N3CCOCC3)c3ccccc3n2)c1`, the AC50 is 1.58 µM (active).
`O=C(O)c1cc(S(=O)(=O)NCC2CCCO2)ccc1Cl` (centres undefined): the AC50 result was “inactive”.
Turning to `O=C(Cn1ccnc1[N+](=O)[O-])NCCO`, the activity, negative = inhibition is -11.3% [at 25.6 µM] (inactive).
For the molecule `CCOC(=O)C1=C(O)C(Nc2nccs2)(C(F)(F)F)N=C1C` (centres undefined), the AC50 is 14.1 µM (active).
Still for that read-out and setting: next, `COC(=O)C1CC1C(NC(=O)[C@@H]1CCCN1)c1ccccc1` (some centres undefined): 12.6 µM (active); `C=CC[C@@H]1C=C[C@H](O/N=C\[C@@H](C)[C@H](OCc2ccccc2)C(C)C)[C@H](CO)O1`: 3.98 µM (active).
Turning to `CO[C@@H]1CC[C@@]2(C)[C@@H](CC[C@@]3(C)[C@H]2CC=C2[C@H]4CC(C)(C)[C@H](O)[C@@H](OC(C)=O)[C@]4(CO)[C@H](O)C[C@]23C)[C@@]1(C)CO` (tested in a mixture with another compound), the AC50 entry is “inactive”.
In the case of `O=c1nc2ccccc2c2n1CC(CN1CCN(c3cccc(Cl)c3)CC1)N2` (centres undefined), the AC50 entry is “inactive”.
As for `CCOC(=O)c1ccc(NC(=O)Nc2ccc3c4c(cccc24)C(=O)N3CC)cc1`, the AC50 entry was “inactive”.
Same read-out and setting: next, `O=C(O)c1ccc2c3c1cccc3c(=O)n1c3ccccc3nc21`: “inactive”; `CCC(NC(=O)C1(C)CC1(Br)Br)c1ccc(C)cc1` (centres undefined): 3.98 µM (active).
In the case of `N#C/C(=C\c1ccccc1)c1nc2ncccc2[nH]1`, the activity, negative = inhibition is -24% [at 2.29 µM] (inactive).
With `Cn1nc(-c2ccc(N3CCOCC3)c(NS(=O)(=O)c3ccc(Cl)cc3)c2)c2ccccc2c1=O`, the AC50 was 1.41 µM (active).
As for `c1ccc(CNc2ccnc(-c3ccc4c(c3)OCO4)n2)cc1`, the AC50 is 0.794 µM (active).
The same measure, in the same setting: the same measure for `CCN=C1NN=C(c2ccc(C)cc2)CS1`: 15.8 µM (active).
In the case of `CCOC(=O)c1ccc(Cl)c(NC(=O)c2ccc(-c3ccccc3)cc2)c1`, the activity, negative = inhibition was 6.61% [at 11.4 µM] (inactive).
For the molecule `O=C(COc1ccc(Cl)cc1)NCCC1=CCCCC1`, the activity, negative = inhibition is -14.7% [at 11.4 µM] (inactive).
Turning to `N#Cc1c(NC(=O)CCC(=O)O)ccc2ccccc12`, the activity, negative = inhibition was -1.16% [at 11.4 µM] (inactive).
As for `COc1ccc2[nH]cc(CCNc3ccnc(-c4ccoc4)n3)c2c1`, the AC50 was 3.16 µM (active).
In the case of `CN(C)C(=O)c1ccc(-c2ccc3ncnc(N4CCNCC4)c3c2)cc1`, the AC50 result is “inactive”.
For the molecule `O=C1CC(c2ccc3c(c2)OCO3)Sc2nc3ccccc3n21` (centres undefined), the AC50 was 2.51 µM (active).
For the molecule `CCN(CC(=O)O)CC(=O)O`, the activity, negative = inhibition was 0.0109% [at 11.4 µM] (inactive).
Take `COc1ccc(Br)cc1/C=C/C(=O)Nc1c(C)cccc1C`: the AC50 is 4.47 µM (active).
Still for that read-out and setting: next, `COc1ccc(-n2c(=O)cnc3cnc(Oc4ccccc4)nc32)cc1`: 15.8 µM (active); `Cc1ccc(-n2c3c(c(=O)[nH]c2=O)C(NS(=O)(=O)c2ccc(C)cc2)(C(F)(F)F)C(=O)N3)cc1` (centres undefined): “inactive”; `CN(C)C[C@H]1CCC2=C(C1=O)C(c1ccc(Cl)c(Cl)c1)C1=C(CC[C@H](CN(C)C)C1=O)O2`: 0.398 µM (active).
Still for that read-out and setting: the same measure for `CC(C)CNC(=S)N1CCN(C)CC1`: “inactive”.
Take `CC(=O)Nc1ccc(S(=O)(=O)c2ccc(N)cc2)cc1`: the activity, negative = inhibition is -19.3% [at 11.4 µM] (inactive).
Still for that read-out and setting: the same measure for `O=C(COc1ccccc1C(=O)N/N=C\c1ccc(O)c(O)c1)N/N=C/c1ccc(O)c(O)c1`: 12.4% [at 2.29 µM] (inactive); for `O=C(NCc1cccnc1)[C@@H]1[C@@H](C(=O)O)[C@H]2CC[C@@H]1O2`: -23.9% [at 11.4 µM] (inactive).
Take `COc1ccccc1CC(=O)O/N=C(\N)Cc1cccc2ccccc12`: the AC50 was 15.8 µM (active).
As for `CC(C)Oc1ccc(C2CC(=O)NC3=C2C(=O)CCC3)cc1` (centres undefined), the AC50 result is “inactive”.
As for `Cc1ccc(C)c(NC(=O)C2CC3c4ccccc4C2c2ccccc23)c1` (centres undefined), the activity, negative = inhibition was -27.2% [at 2.29 µM] (inactive).
`COc1ccc(-n2c(=O)c(-c3cc(F)cc(F)c3)nc3cncnc32)cc1`: the AC50 was 12.6 µM (active).
In the case of `CCc1ccc2[nH]c(O)c(N=Nc3nc(-c4ccccc4)cs3)c2c1`, the activity, negative = inhibition is -16.3% [at 2.29 µM] (inactive).

Usually AC50 stands for the midpoint of the concentration-response curve, whichever way the signal moves.
